Compounds without any hit were thinned out: in the full panel of roughly 83,000, 20% have a hit.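 The test compound was applied at a single concentration to cells in 96-well plates for 48 hours, and percent growth was recorded.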 Values without a mark were called inactive. Active and inactive are the calls of the source. Rule for the calls: active = growth percent below 10; inactive = the rest.

Test systems include NCI-H23 lung; NCI-H322M lung; HOP-62 NSCLC; NCI-H460 lung; HOP-92 NSCLC; NCI-H522 lung; A549/ATCC NSCLC; 786-0 renal; COLO 205 colon; DU-145 prostate; K-562 leukemia; MALME-3M melanoma; MDA-MB-231 breast; RXF 393 renal; SF-268 CNS; SF-295 CNS; SF-539 CNS; UACC-257 melanoma; M14 melanoma; HCT-15 colon.
Common to all, as to test: NCI-60 one-dose screen, 48 h (100 = growth as untreated, 0 = no growth, -100 = all killed)
Holding throughout (conditions): 10 µM unless noted

For the compound `Oc1[nH]c2ccccc2c1N=Nc1nnc2n1N=C(c1ccccc1)CS2`, the growth in the assay on NCI-H23 lung is 70%; in the assay with NCI-H322M lung it was 104%; in the assay on HOP-62 NSCLC, 46.1%; with NCI-H460 lung it was 83.3%; in the assay with HOP-92 NSCLC it was 64.7%; in the assay with NCI-H522 lung it was 43.6%. In addition, the growth with A549/ATCC NSCLC was 69.1%; in the assay with 786-0 renal, 82%; in the assay with COLO 205 colon, 105%; with DU-145 prostate it was 84.1%; with K-562 leukemia it was 77.7%; in the assay on MALME-3M melanoma, 103%. Besides, the growth was 88.6% with MDA-MB-231 breast; 82.4% with RXF 393 renal; 69.1% in the assay on SF-268 CNS; 99.9% in the assay on SF-295 CNS; 82.6% with SF-539 CNS; 79.6% in the assay on UACC-257 melanoma. The growth in the assay on M14 melanoma is 99.1%; in the assay on HCT-15 colon, 105%.
With `C=C(C)CCC(C)N1CCC(N2CCC(C(=O)NCCc3ccccc3)CC2)CC1` (stereo not given), the growth in the assay on NCI-H23 lung was 62.4%; in the assay on NCI-H322M lung, 81%; with HOP-62 NSCLC, 79%; in the assay on NCI-H460 lung, 40.4%; with HOP-92 NSCLC, 71%; in the assay with NCI-H522 lung, 43.2%. The growth is 43.4% in the assay with A549/ATCC NSCLC; 70.2% in the assay with 786-0 renal; 25.4% in the assay on COLO 205 colon; 62.2% with DU-145 prostate; 17% in the assay with K-562 leukemia; 57.3% with MALME-3M melanoma. In addition, the growth in the assay with MDA-MB-231 breast was 69.7%; with RXF 393 renal it was 47.5%; in the assay on SF-268 CNS it was 57.8%; in the assay with SF-295 CNS, 79.5%; in the assay on SF-539 CNS, 69%; with UACC-257 melanoma, 72.6%. Besides, the growth in the assay on M14 melanoma was 58%; in the assay on HCT-15 colon it was 39.2%.
In the case of `c1ccc2c(c1)oc1cc3sccc3nc12`, the growth was 101% in the assay with NCI-H23 lung; 99.2% with NCI-H322M lung; 89.5% with HOP-62 NSCLC; 104% with NCI-H460 lung; 95.1% in the assay on HOP-92 NSCLC; 93% with NCI-H522 lung. The growth is 102% with A549/ATCC NSCLC; 96.1% with 786-0 renal; 109% in the assay with COLO 205 colon; 114% in the assay on DU-145 prostate; 98.1% in the assay with K-562 leukemia; 102% in the assay with MALME-3M melanoma. Besides, the growth was 101% with MDA-MB-231 breast; 109% in the assay on RXF 393 renal; 97.5% in the assay with SF-268 CNS; 108% in the assay with SF-295 CNS; 98.8% in the assay on SF-539 CNS; 104% with UACC-257 melanoma. In addition, the growth was 94.7% with M14 melanoma and 99.5% in the assay with HCT-15 colon.
Take `COc1cccc(C2=NN3C(C2)c2ccccc2OC3c2ccc(/C=C3\SC(=O)NC3=O)cc2)c1` (stereo not given): the growth with NCI-H23 lung was 92.3%; in the assay with NCI-H322M lung, 97.8%; in the assay on HOP-62 NSCLC, 110%; in the assay with NCI-H460 lung it was 101%; with HOP-92 NSCLC it was 106%; with NCI-H522 lung it was 87.8%. The growth was 103% with A549/ATCC NSCLC; 95.6% in the assay with 786-0 renal; 119% in the assay with COLO 205 colon; 106% with DU-145 prostate; 105% in the assay on K-562 leukemia; 105% with MALME-3M melanoma. Further, the growth is 95.4% in the assay on MDA-MB-231 breast; 105% in the assay with RXF 393 renal; 94.6% with SF-268 CNS; 94.3% with SF-295 CNS; 102% in the assay with SF-539 CNS; 106% in the assay with UACC-257 melanoma. Further, the growth in the assay with M14 melanoma was 104%; in the assay on HCT-15 colon it was 95.2%.
Consider `c1ccc2cc3c(Nc4ccc(N5CCOCC5)cc4)ccnc3cc2c1`, for which the growth in the assay on NCI-H23 lung is 95%; in the assay on NCI-H322M lung, 111%; with HOP-62 NSCLC, 100%; with NCI-H460 lung it was 86.5%; in the assay on HOP-92 NSCLC, 104%; in the assay with NCI-H522 lung, 97.5%. The growth with A549/ATCC NSCLC was 85%; in the assay with 786-0 renal it was 91.6%; in the assay on COLO 205 colon it was 106%; in the assay on DU-145 prostate, 97.2%; with K-562 leukemia it was 72.7%; with MALME-3M melanoma, 98.1%. In addition, the growth in the assay with MDA-MB-231 breast is 91.3%; with RXF 393 renal, 92%; in the assay with SF-268 CNS it was 87.6%; with SF-295 CNS it was 98%; in the assay on SF-539 CNS, 92.4%; in the assay on UACC-257 melanoma it was 108%. The growth in the assay on M14 melanoma was 99.9%; in the assay on HCT-15 colon it was 91.1%.
Consider `NNC(=O)CNC(=O)Nc1n[nH]c(=S)s1`, for which the growth in the assay with NCI-H23 lung was 100%; in the assay on NCI-H322M lung, 103%; with HOP-62 NSCLC it was 100%; with NCI-H460 lung it was 105%; in the assay with HOP-92 NSCLC it was 91.7%; with NCI-H522 lung, 88.7%. Further, the growth in the assay on A549/ATCC NSCLC is 105%; in the assay on 786-0 renal it was 103%; with COLO 205 colon it was 107%; with DU-145 prostate, 107%; with K-562 leukemia it was 90.3%; in the assay with MALME-3M melanoma, 87%. Further, the growth in the assay with MDA-MB-231 breast was 112%; with RXF 393 renal, 124%; in the assay with SF-268 CNS it was 107%; with SF-295 CNS, 94%; with SF-539 CNS, 109%; in the assay on UACC-257 melanoma, 99.9%. The growth in the assay on M14 melanoma is 93.5%; in the assay with HCT-15 colon it was 109%.
Regarding `COc1ccc(-c2nnc(COc3ccc(C(=O)/C=C/c4ccco4)cc3)o2)cc1`, the growth with NCI-H23 lung was 92.1%; in the assay on NCI-H322M lung, 86.6%; in the assay with HOP-62 NSCLC it was 75.8%; in the assay with NCI-H460 lung, 78.5%; with HOP-92 NSCLC, 88.4%; in the assay with NCI-H522 lung it was 91.8%. Besides, the growth is 87% in the assay on A549/ATCC NSCLC; 50.9% with 786-0 renal; 44.7% in the assay on COLO 205 colon; 61.6% in the assay with DU-145 prostate; 15.3% in the assay on K-562 leukemia; 125% in the assay with MALME-3M melanoma. Moreover, the growth was 90% with MDA-MB-231 breast; 65% in the assay with RXF 393 renal; 58.1% in the assay with SF-268 CNS; -2.9% (active) in the assay with SF-295 CNS; 55.9% with SF-539 CNS; 105% with UACC-257 melanoma. Besides, the growth is 98.8% in the assay on M14 melanoma and 68.3% with HCT-15 colon.
Take `O=C(N=Nc1c(O)[nH]c2ccccc12)c1oc2ccccc2c1CN1CCN(c2ccccc2)CC1`: the growth in the assay on NCI-H23 lung was -0.112% (active); in the assay with NCI-H322M lung, 33.2%; with HOP-62 NSCLC it was 7.31% (active); in the assay on NCI-H460 lung it was -65.3% (active); in the assay with HOP-92 NSCLC, -12% (active); with NCI-H522 lung, 20.4%. For the same compound, the growth was -13.5% (active) in the assay with A549/ATCC NSCLC; -83.2% (active) with 786-0 renal; 12.7% in the assay with COLO 205 colon; -34.2% (active) in the assay on DU-145 prostate; 16.5% with K-562 leukemia; -64.6% (active) in the assay on MALME-3M melanoma. The growth is 24.6% in the assay with MDA-MB-231 breast; -67.6% (active) with RXF 393 renal; 10.8% in the assay on SF-268 CNS; 13% in the assay with SF-295 CNS; 8.4% (active) in the assay with SF-539 CNS; 20.1% with UACC-257 melanoma. The growth in the assay on M14 melanoma was -8.59% (active); in the assay on HCT-15 colon, -8.29% (active).

The values above are taken from PubChem BioAssay (NCI).
